Records with an inconclusive call do not appear. A call without a number means that no potency is given here. Activity calls are given as the source filed them. Calls follow the shape of the dose curve; as a rule, active = well fitted cell-killing curve with a large enough effect; inconclusive = small, poorly fitted or top-dose-only effect, or effect the other way; inactive = no such curve, though single readings can be large or run the other way.

The experiment can be described thus: Cell viability assay in S16 Pmp22-HiBiT cells. Particulars: S16 Schwann Pmp22-HiBiT viability, CellTiter-Glo, 24 h; series mostly up to 27.9 µM. The text has this:
Assay Provider: Jim Inglese Ph.D. National Center for Advancing Translational Science, National Institutes of Health, Rockville, MD CMT is a heterogeneous group of neurological disorders that affect approximately 1 in 2,500 people. In particular, the most common form of CMT, CMT1A is genetically linked to the duplication of the PMP22 gene which leads to Schwann cell overexpression, thus manifesting itself as a typical case of dose-sensitive diseases. To identify small molecule compounds that can mediate the expression of PMP22 we developed a phenotypic assay screening strategy by utilizing genome editing techniques to construct Schwann cell lines containing novel reporter technology to monitor the transcriptional or translational regulation of PMP22. For high sensitivity we use a bioluminescent reporter system embedded in the 3' UTR of the PMP22 gene (S16(c9) Pmp22-F2sN) to identify compounds that inhibit gene expression. […] We can further discriminate the effect of all transcriptionally active molecules on PMP22 translation or stability with an assay that incorporates a short NLuc peptide (HiBiT) at the C-terminus of expressed PMP22 (S16(f8) PMP22-HiBiT) allowing alpha complementation and luminescence detection of membrane-associated PMP22 protein. These assays were screened against the NCATS Sytravon Library Collection. Miniaturization of these assays to 1536-well plate format for quantitative high throughput screening (qHTS) yielded rich data sets immediately from the qHTS assay (S16(c9) Pmp22-F2sN), when compared with data from a cell viability assay (Cell TiterGlo) to identify compounds that decreased the output signals through cellular toxicity to streamline the selection process of actives for subsequent characterization using the HiBiT assay (S16(f8) PMP22-HiBiT).
Cell viability assay in S16 Pmp22-HiBiT cells PROTOCOL TABLE (format as described by Inglese J, Shamu CE and Guy RK. 2007) SEQUENCE No. (e.g., 1, 2, 3, etc.); PARAMETER (e.g., Cells, Incubation, Reagent, etc.); VALUE and DESCRIPTION. 1. Cells. Add 500-1,000 cells in 4 uL in growth media (DMEM High Glucose, No Phenol Red media + 10% heat-inactivated FBS + 1% Pen/Strep supplemented media) per well into Greiner 1536-well white/solid bottom high base, TC-treated plates. 2. Compounds. Library compounds and controls added at 23nL per well, transferred by Pin Tool. 3. Incubation. Incubate plates at 37C, 5% CO2, 95% RH for 24 h. 4. Reagent. Add 3uL CellTiter-Glo per well of Greiner 1536-well plates. 5. Incubation. Incubate plates at room temperature for 15 min., protect from light. 6. Detector. Luminescence measured using CCD-based camera (Viewlux). NOTES (numbers refer to Sequence numbers above; values are from representative experiments) 6. Luminescence Read: Clear filter; Exposure = 1 sec, Gain = High, Speed = Slow, Binning = 2X REFERENCES: 1. Inglese J, Shamu CE and Guy RK, Reporting data from high throughput screening of small molecule libraries, Nature Chemical Biology, 2007, 3(8): 438-441. doi.org/10.1038/nchembio0807-438 2. Yasgar A, Shinn P, Jadhav A, Auld DS, Michael S, Zheng W, Austin CP, Inglese J and Simeonov A, Compound Management for Quantitative High-Throughput Screening. J. Assoc. Lab. Auto., 2008, 13: 79-89. doi: 10.1016/j.jala.2007.12.004
(HiBiT is a short tag that completes a luciferase, so light tracks the accessible tagged protein.)
Take `CCC(=O)C1=C(c2cccc([N+](=O)[O-])c2)N(C(=O)CC)n2c(nnc2C2CCCCC2)S1`: the Potency result was “inactive”. Next, `COc1ccc(Nc2nc3c(S(=O)(=O)c4ccccc4)nnn3c3ccc(Cl)cc23)cc1`: “inactive”; `COc1ccc(N(CC(=O)Nc2cc(Cl)ccc2C)S(=O)(=O)c2c(C)noc2C)cc1`: “inactive”. The same measure for `CCOCCCNC(=O)c1ccc(-n2c(-c3ccccc3)cc3c2CCC(C)C3)cc1` (centres undefined): “inactive”.

The values above are taken from PubChem BioAssay AID1508645 (National Center for Advancing Translational Sciences (NCATS), 2021).
